The target of assay [1] is T1, GST-Nv-NF-kB (Ser allele) (Nematostella vectensis, UniProt A7UNT2 2-411).
T1 sequence: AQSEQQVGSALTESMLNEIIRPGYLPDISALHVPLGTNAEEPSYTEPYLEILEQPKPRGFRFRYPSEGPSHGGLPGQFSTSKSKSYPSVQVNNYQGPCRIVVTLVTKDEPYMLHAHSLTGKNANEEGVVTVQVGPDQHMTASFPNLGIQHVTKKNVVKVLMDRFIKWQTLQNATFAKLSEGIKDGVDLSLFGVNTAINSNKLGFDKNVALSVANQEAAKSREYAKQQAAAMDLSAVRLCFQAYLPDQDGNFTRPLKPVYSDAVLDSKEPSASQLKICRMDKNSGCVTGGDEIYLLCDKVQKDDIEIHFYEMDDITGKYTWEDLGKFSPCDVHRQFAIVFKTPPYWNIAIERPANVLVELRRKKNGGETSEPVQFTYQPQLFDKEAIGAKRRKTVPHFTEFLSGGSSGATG
Kind of assay: protein-binding microarray (PBM); PBM: ~300 nM protein, 6 mM HEPES pH 7.8, 80 mM KCl, 0.5 mM EDTA, 0.5 mM EGTA, 6% glycerol, 35 ng/ul poly-dIdC, 1% milk, 1 h, room temperature; Ap Aiptasia and Nv Nematostella (sea anemones) / Co Capsaspora / Aq Amphimedon (sponge) / Dm Drosophila / Hu human; RHD is the Rel homology domain; high values mean tight binding. The following applies: dsDNA, one strand shown.

A further assay concerns the target GST-Hu-p50 (Homo sapiens, UniProt P19838 7-356). Described as above. The conditions noted are these: dsDNA, one strand shown.

Here are results for 14 sequences from article PMC5700166.

Chain of GST-Hu-p50 (P19838 7-356): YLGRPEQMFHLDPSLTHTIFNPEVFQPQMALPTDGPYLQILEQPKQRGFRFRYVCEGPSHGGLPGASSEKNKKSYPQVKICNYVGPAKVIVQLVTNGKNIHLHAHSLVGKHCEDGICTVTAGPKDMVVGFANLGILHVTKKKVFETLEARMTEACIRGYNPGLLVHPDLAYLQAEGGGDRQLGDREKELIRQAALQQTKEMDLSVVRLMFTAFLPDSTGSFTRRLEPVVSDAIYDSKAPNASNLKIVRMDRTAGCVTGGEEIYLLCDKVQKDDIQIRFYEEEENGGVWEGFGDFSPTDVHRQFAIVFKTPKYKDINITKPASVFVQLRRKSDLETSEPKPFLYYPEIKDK

On to “CCGATTAACATCACAGGGAATTCTGATGTTAATCGGGTCTTGATTCGCTTGACGCTGCTG”, for which the binding signal in assay [1] was 4.96 z-score; with GST-Hu-p50 it was 4.29 z-score.
For “CCGATTAACATCAGGGAAACTCATGATGTTAATCGGGTCTTGATTCGCTTGACGCTGCTG” the same measures were 4.62 z-score and 3.13 z-score.
For “CCGATTAACATCAGGCTTTCCCATGATGTTAATCGGGTCTTGATTCGCTTGACGCTGCTG” the same measures were 1.98 z-score and 1.36 z-score.
With “CCGATTAACATCAGGAAAATACCTGATGTTAATCGGGTCTTGATTCGCTTGACGCTGCTG”, the binding signal turned out to be 3.24 z-score in assay [1] and 3.12 z-score in the assay with GST-Hu-p50.
For the sequence “CCGATTAACATCAAGGGAATCCCTGATGTTAATCGGGTCTTGATTCGCTTGACGCTGCTG”, the values for the binding signal (in assay [1]; in the assay with GST-Hu-p50) were 5.4 z-score and 4.17 z-score, respectively.
For “CCGATTAACATCAGGGCAGCCCCTGATGTTAATCGGGTCTTGATTCGCTTGACGCTGCTG” the same measures were 2.79 z-score and 4.31 z-score.
For “CCGATTAACATCAAGCATCCCCCTGATGTTAATCGGGTCTTGATTCGCTTGACGCTGCTG” the same measures were 5.87 z-score and 4.97 z-score.
For “CCGATTAACATCAATTCCCAACATGATGTTAATCGGGTCTTGATTCGCTTGACGCTGCTG” the same measures were 1.63 z-score and 1.56 z-score.
As for “CCGATTAACATCACCTTGGGAAATGATGTTAATCGGGTCTTGATTCGCTTGACGCTGCTG”, the binding signal (in assay [1]; with GST-Hu-p50) was 2.17 z-score in each case.
As for “CCGATTAACATCAATTTCCCATATGATGTTAATCGGGTCTTGATTCGCTTGACGCTGCTG”, the binding signal in assay [1] came out at 3.63 z-score; with GST-Hu-p50, 3.09 z-score.
“CCGATTAACATCACTTGGGAAACTGATGTTAATCGGGTCTTGATTCGCTTGACGCTGCTG”: the binding signal came to 2.07 z-score in assay [1] and 1.38 z-score with GST-Hu-p50.
With “CCGATTAACATCAGTAACTCCCTTGATGTTAATCGGGTCTTGATTCGCTTGACGCTGCTG”, the binding signal in assay [1] amounted to 2.17 z-score; with GST-Hu-p50 it was 2.5 z-score.
With “CCGATTAACATCAAATAGCCCCCTGATGTTAATCGGGTCTTGATTCGCTTGACGCTGCTG”, the binding signal in assay [1] came out at 3.62 z-score; in the assay with GST-Hu-p50, 4.73 z-score.
For “CCGATTAACATCACGGATTTCCCTGATGTTAATCGGGTCTTGATTCGCTTGACGCTGCTG” the same measures were 5.46 z-score and 3.76 z-score.
